For experiment [1], the target named is alpha-glucosidase (Oryza sativa, rice) (UniProt Q653V4). Briefly: Counterscreen for Glucocerebrosidase Inhibitors: qHTS Assay for Rice alpha-Glucosidase at pH 5.0 (AID 997). Put shortly: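 Rice alpha-glucosidase (4 nM final) with 400 uM 4-methylumbelliferyl-alpha-D-glucopyranoside in citrate buffer pH 5.0, 20 min at room temperature, stopped at pH 10; fluorescence 365/440 nm, compounds 0.7 nM–77 uM, AC50 from Hill fits.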

Experiment [2] can be described thus: Validation of Assay for Modulators of Lamin A Splicing (AID 1459; active means well fitted curve in the direction sought with a large enough effect in the signal ratio; the % refers to the signal ratio;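 further: cells exposed to compound for two days before reading; ratio rise marks activators and ratio drop marks inhibitors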). Put shortly:
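HeLa S3 lamin A-EGFP/DsRed2 stable clone, 600 cells/well, Opti-MEM 2% FBS; compounds by pin tool; 48 hrs, 37 °C/5% CO2; Acumen 488 nm scan, objects 10-100 um; GFP/RFP intensity ratio.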

The target in experiment [3] is DNA repair nuclease/redox regulator APEX1 (Homo sapiens) (UniProt P27695). Briefly: qHTS Validation Assay for Inhibitors of the Human Apurinic/apyrimidinic Endonuclease 1 (APE1) (AID 1705; further: potency means the concentration at half of the fitted maximal effect). The essentials:
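qHTS, 1536-well. APE1 + cpd 15 min RT → 50 nM TAMRA/BHQ-2 THF-abasic dsDNA substrate → kinetic fluorescence, 3 reads/60 s; delta(read3−read1) = reaction progress. No-enzyme buffer = negative control.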
(qHTS replaces the single test concentration by a dilution series.)

Experiment [4] in a line: qHTS for differential inhibitors of proliferation of Plasmodium falciparum line 7G8 (AID 1815).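 Further: parasite growth measured after three days of incubation.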 Further: potency means the concentration at half of the fitted maximal effect.
Experiment [5] is described as follows: qHTS for differential inhibitors of proliferation of Plasmodium falciparum line 3D7 (AID 1876). Further: potency means the concentration at half of the fitted maximal effect.
Experiment [6] can be described thus: qHTS for differential inhibitors of proliferation of Plasmodium falciparum line D10 (AID 1877).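 Further: parasites grown with compound for 72 h before DNA staining.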 Further: potency means the concentration at half of the fitted maximal effect.
Experiment [7] is described as follows: qHTS for differential inhibitors of proliferation of Plasmodium falciparum line Dd2 (AID 1882). Further: nearly all actives have a fitted effect of over 65% in size. Further: potency means the concentration at half of the fitted maximal effect. Conditions: Potency: Plasmodium falciparum Dd2 proliferation inhibition. Put shortly: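 Dd2-infected erythrocytes (0.3% parasitemia, 2.5% hematocrit final) incubated with compound 72 h at 37 C, 5% CO2; lysed with saponin/Triton buffer containing SYBR Green I, incubated overnight in the dark, then read by fluorescence (485/535 nm). Normalized to 0.29 uM artemisinin and DMSO.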

The nature of experiment [8]: qHTS for differential inhibitors of proliferation of Plasmodium falciparum line W2 (AID 1883).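 Further: parasites grown with compound for 72 h before lysis and staining.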 Further: potency means the concentration at half of the fitted maximal effect. The conditions noted are these: Potency: Plasmodium falciparum W2 proliferation inhibition.
Experiment [9] can be described thus: qHTS Assay for Modulators of Human Peripheral Myelin Protein 22 (PMP22) Expression/Activity (AID 1967; active means well fitted curve in the direction sought with a large enough effect in the signal ratio; the % refers to the signal ratio). The essentials: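 Luminescence ratio of Pmp22 promoter-driven green luciferase to EF-alpha-driven red luciferase, in engineered mouse MSC80 Schwann cells, served as read-out. Compounds were incubated 24h; untreated cells defined 0% Activity; curves were classified by r2, magnitude and activity.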

Experiment [10] concerns the target Ferritin light chain (Equus caballus) (UniProt P02791). Briefly: qHTS Validation Assay for Identification of Novel General Anesthetics (AID 2323). Further: series mostly up to about 77 µM. Put shortly:
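Fluorescence at 535 nm (excitation 380 nm) reported loss of 1-AMA binding to horse-spleen apoferritin (10 uM) in PBS with 50% saturated 1-aminoanthracene, after 10 min room-temperature incubation with compound; values from Hill fits of normalized response.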

Experiment [11] has as its target ATP-dependent DNA helicase Q1 (Homo sapiens) (UniProt P46063). Put plainly: qHTS Validation Assay for Inhibitors of RecQ-Like Dna Helicase 1 (RECQ1) (AID 2353). The essentials:
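50 nM RECQ1T1 preincubated 15 min with compound in Tris pH 8.0 buffer with MgCl2, DTT, Tween-20 and 2.5 ug/ml poly(dI-dC); started with 200 nM TAMRA/BHQ-2 forked duplex and 2 mM ATP. Unwinding read as fluorescence (525/598 nm), two reads 2 h apart.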

Experiment [12] in a line: Counterscreen for APE1 Inhibitors: Fluorescent Dye Displacement Validation Assay (AID 1707). The essentials: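 Assay buffer: Tris-HCl pH7.5 with 50mM NaCl, 2 mM MgCl2, 0.01% Tween-20. Dye 250 nM, duplex 50 nM final. Readout: decrease in ThO endpoint fluorescence, 480 nm excitation, 540 nm emission.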
On the technique in general: Counterscreens check selectivity or assay interference.

Experiment [13] deals with Endonuclease 4 (Escherichia coli (strain K12)) (UniProt P0A6C1). Briefly: Counterscreen for APE1 Inhibitors: qHTS Validation Assay for Inhibitors of Endonuclease IV (AID 1708). Put shortly: (§1)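 E. coli EndoIV at 2 nM final, preincubated 15 min at room temperature with compound, then 50 nM TAMRA/BHQ-2 THF abasic-site duplex added. Buffer: 50 mM Tris-HCl pH 7.5, 50 mM NaCl, 2 mM MgCl2, 1 mM DTT, 0.01% Tween-20. Kinetic fluorescence increase, third minus first read.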

The nature of experiment [14]: qHTS for differential inhibitors of proliferation of Plasmodium falciparum line GB4 (AID 1816).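 Further: parasite growth measured after 72 h incubation.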 Further: potency means the concentration at half of the fitted maximal effect. Conditions: Potency: Plasmodium falciparum GB4 proliferation inhibition.
A short description of experiment [15]: qHTS for differential inhibitors of proliferation of Plasmodium falciparum line HB3 (AID 1886).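 Further: parasites grown with compound for 72 h before SYBR Green readout.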 Further: potency means the concentration at half of the fitted maximal effect. Conditions: Potency: Plasmodium falciparum HB3 proliferation inhibition.
Experiment [16] has as its target RecQ-like DNA helicase BLM (Homo sapiens) (UniProt P54132). Briefly: qHTS Validation Assay for Inhibitors of Bloom's syndrome helicase (BLM) (AID 2364). The essentials:
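50 nM BLM preincubated 15 min at room temperature with compound in pH 8.0 Tris buffer containing 2.5 ug/ml poly(dI-dC); started with 200 nM TAMRA/BHQ-2 forked duplex and 2 mM ATP (final). Unwinding read as TAMRA fluorescence increase, two reads 2 h apart.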

Experiment [17] deals with Endonuclease 4 (Escherichia coli (strain K12)) (UniProt P0A6C1). Put plainly: Counterscreen for APE1 Inhibitors: qHTS Assay for Inhibitors of Endonuclease IV (AID 2565). The essentials: as §1

Inconclusive results are not listed. Some of the results follow. Active and inactive are the calls of the source. Unless noted, the call rests on the fitted dose curve; in most records, active means well fitted curve in the direction sought with a large enough effect; inconclusive means small, poorly fitted or top-dose-only effect, or another doubt; inactive means no such curve, though single readings can be large; an effect the other way counts as inactive or inconclusive.

The values below come from PubChem BioAssay (NCATS).

Chain of DNA repair nuclease/redox regulator APEX1 (Homo sapiens) (P27695 whole entry, looked up): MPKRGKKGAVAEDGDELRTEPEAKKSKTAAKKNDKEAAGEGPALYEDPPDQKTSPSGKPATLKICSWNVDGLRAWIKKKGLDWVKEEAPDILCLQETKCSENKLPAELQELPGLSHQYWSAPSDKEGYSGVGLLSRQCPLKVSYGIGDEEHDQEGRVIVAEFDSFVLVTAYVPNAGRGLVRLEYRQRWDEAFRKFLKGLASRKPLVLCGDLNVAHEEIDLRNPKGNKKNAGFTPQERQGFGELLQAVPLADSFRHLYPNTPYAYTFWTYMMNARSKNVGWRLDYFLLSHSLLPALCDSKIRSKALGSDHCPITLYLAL
Chain of Ferritin light chain (Equus caballus) (P02791 2-175 limits assumed): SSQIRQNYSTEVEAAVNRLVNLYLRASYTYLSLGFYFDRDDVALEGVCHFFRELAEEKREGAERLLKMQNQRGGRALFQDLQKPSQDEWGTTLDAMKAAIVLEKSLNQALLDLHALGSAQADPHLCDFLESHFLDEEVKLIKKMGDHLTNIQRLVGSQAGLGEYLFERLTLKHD
Chain of ATP-dependent DNA helicase Q1 (Homo sapiens) (P46063 whole entry, looked up): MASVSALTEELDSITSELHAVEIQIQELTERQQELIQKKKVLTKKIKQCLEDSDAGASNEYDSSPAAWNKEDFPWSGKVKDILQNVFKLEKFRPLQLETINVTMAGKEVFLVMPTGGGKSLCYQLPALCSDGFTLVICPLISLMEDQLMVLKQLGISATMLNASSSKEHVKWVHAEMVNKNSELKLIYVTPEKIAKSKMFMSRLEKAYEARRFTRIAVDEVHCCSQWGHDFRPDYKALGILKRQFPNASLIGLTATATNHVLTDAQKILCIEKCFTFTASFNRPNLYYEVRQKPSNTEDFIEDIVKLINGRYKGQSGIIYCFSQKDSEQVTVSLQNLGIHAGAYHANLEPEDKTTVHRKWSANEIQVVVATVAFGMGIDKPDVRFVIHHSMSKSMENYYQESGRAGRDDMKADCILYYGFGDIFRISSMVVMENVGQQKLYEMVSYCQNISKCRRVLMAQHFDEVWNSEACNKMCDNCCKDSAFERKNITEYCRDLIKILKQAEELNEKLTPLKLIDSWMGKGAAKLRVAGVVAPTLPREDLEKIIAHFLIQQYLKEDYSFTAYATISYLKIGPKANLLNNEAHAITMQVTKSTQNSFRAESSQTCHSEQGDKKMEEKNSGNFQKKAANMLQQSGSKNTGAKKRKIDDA
Chain of RecQ-like DNA helicase BLM (Homo sapiens) (P54132 whole entry, looked up): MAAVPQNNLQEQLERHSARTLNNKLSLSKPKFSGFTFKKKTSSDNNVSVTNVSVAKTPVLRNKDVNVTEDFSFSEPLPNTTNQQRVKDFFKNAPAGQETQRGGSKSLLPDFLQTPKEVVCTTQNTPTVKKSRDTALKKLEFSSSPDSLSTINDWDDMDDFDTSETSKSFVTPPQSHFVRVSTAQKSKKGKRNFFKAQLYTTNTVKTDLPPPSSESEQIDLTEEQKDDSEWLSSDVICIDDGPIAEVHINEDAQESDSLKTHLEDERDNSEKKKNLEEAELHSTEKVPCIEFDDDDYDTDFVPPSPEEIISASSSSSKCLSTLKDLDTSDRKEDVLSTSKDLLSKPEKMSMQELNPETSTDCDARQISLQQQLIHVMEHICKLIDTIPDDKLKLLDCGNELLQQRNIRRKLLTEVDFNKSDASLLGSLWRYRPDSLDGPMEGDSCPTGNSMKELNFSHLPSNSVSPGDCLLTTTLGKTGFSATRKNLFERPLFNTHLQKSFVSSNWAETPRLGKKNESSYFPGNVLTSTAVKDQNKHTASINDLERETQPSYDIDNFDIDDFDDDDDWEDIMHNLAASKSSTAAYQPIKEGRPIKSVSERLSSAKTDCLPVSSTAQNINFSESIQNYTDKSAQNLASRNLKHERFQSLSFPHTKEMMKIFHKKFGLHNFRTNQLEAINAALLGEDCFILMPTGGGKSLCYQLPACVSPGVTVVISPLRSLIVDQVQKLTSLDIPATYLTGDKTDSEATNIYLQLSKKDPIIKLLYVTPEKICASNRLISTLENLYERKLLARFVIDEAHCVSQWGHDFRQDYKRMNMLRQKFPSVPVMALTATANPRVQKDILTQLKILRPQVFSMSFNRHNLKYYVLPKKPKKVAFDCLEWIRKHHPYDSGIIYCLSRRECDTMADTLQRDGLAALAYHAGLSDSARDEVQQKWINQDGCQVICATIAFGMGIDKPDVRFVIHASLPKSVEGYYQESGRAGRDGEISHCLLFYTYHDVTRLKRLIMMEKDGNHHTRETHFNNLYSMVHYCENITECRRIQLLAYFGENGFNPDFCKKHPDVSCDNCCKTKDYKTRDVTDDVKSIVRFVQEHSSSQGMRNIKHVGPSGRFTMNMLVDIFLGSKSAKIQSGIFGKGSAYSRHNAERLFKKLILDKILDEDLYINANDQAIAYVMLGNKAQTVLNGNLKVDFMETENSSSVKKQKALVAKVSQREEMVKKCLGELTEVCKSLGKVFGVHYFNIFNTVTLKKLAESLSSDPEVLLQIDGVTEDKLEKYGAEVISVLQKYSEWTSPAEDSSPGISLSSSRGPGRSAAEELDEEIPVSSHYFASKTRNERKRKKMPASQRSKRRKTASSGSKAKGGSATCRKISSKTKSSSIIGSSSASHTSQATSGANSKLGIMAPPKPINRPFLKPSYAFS

For the molecule `COc1ccccc1N1CCN(CCCCN2C(=O)c3ccccc3C2=O)CC1`, the molecule was called inactive in [1], in experiment [2] and in experiment [9]. In addition, the Potency result in [3], in experiment [4], in experiment [6], in experiment [7], in experiment [10] and in experiment [11] was “inactive” in each case. Further, the Potency was 12.6 µM (active) in [5] and 3.55 µM (active) in [8].

Turning to `COC(=O)C1=C(C)NC(C)=C([N+](=O)[O-])C1c1ccccc1C(F)(F)F` (stereo not drawn), the molecule was classed as inactive in [2]. Further, the Potency result in [12], in experiment [13], in experiment [6] and in [11] was “inactive” throughout. Further, in [8], the Potency was 12.6 µM (active).

Turning to `CC[C@H](NC(=O)c1c(C)c(-c2ccccc2)nc2ccccc12)c1ccccc1`, the molecule was classed as inactive in experiment [1] and in experiment [2]. Also, the Potency entry in experiment [12], in experiment [10] and in experiment [11] was “inactive” each time. The Potency is 7.08 µM (active) in [4], 11.2 µM (active) in experiment [14], 8.91 µM (active) in experiment [8] and 12.6 µM (active) in experiment [15].

For `COc1cc2c(CCNC(C)=O)c[nH]c2cc1O`, the molecule was called inactive in experiment [1], in [2] and in [9]. The Potency in experiment [3] was 39.8 µM (active). Further, the Potency entry in experiment [13], in experiment [4], in experiment [5], in experiment [6], in experiment [7] and in [15] was “inactive” each time. Also, the Potency result in [10], in experiment [11] and in [16] was “inactive” each time.

`N[C@H]1CONC1=O`: the result in experiment [2] was inactive. Further, the Potency result in experiment [3], in experiment [4], in [14], in [5], in experiment [6] and in [7] was “inactive” each time. The Potency entry in experiment [8], in [15], in [10] and in [11] was “inactive” in each case.

Regarding `C[C@H](NC(=O)/C(C#N)=C/c1ccc(O)c(O)c1)c1ccccc1`, the outcome in experiment [1] and in experiment [2] was inactive. Further, the Potency result in experiment [3], in [13] and in experiment [11] was “inactive” throughout. Besides, the Potency in experiment [4] is 7.08 µM (active); in [14] it was 11.2 µM (active); in [5], 14.1 µM (active); in experiment [6], 12.6 µM (active); in experiment [8], 10 µM (active); in experiment [15], 12.6 µM (active).

Consider `N[C@@H](Cc1ccc(F)cc1)C(=O)O`, for which, in [2], the result was inactive. Besides, the Potency result in experiment [3], in [13], in experiment [7], in experiment [10], in experiment [11] and in experiment [16] was “inactive” throughout. In addition, the Potency in experiment [4] is 12.6 µM (active); in experiment [14], 14.1 µM (active); in [5] it was 11.2 µM (active); in experiment [6], 17.8 µM (active); in [8], 11.2 µM (active); in experiment [15] it was 12.6 µM (active).

Regarding `Nc1ncnc2c1ncn2C1CCCO1` (stereo not drawn), the molecule was called inactive in experiment [2]. For the same molecule, the Potency entry in [12], in experiment [13], in experiment [4], in experiment [14], in [5] and in experiment [6] was “inactive” each time. Moreover, the Potency entry in experiment [7], in experiment [15], in experiment [10] and in experiment [11] was “inactive” throughout.

Take `N#C/C(=C\c1ccc(O)c(O)c1)C(=O)NCCCNC(=O)/C(C#N)=C/c1ccc(O)c(O)c1`: the result in experiment [1] and in [2] was inactive. Also, the Potency result in [3] is “inactive”.

Regarding `O=C(O)C1CCNCC1`, the molecule was called inactive in experiment [1] and in experiment [2]. For the same molecule, the Potency result in [3], in [12], in [7], in experiment [10], in [11] and in experiment [16] was “inactive” in each case.

As for `CCCCCCN(CCCCCC)C(=O)Cc1c(-c2ccc(F)cc2)[nH]c2ccccc12`, the call in experiment [1] and in [2] was inactive. The Potency entry in experiment [3] and in experiment [13] was “inactive” each time. Besides, the Potency was 5.01 µM (active) in experiment [4]; 3.98 µM (active) in [14]; 5.01 µM (active) in experiment [5]; 12.6 µM (active) in [6]; 10 µM (active) in experiment [7]; 3.55 µM (active) in experiment [8]. For the same molecule, the Potency in [15] is 7.08 µM (active).

As to `NC1CCN(O)C1=O` (stereo not drawn), the call in [2], in experiment [9] and in [17] was inactive. The Potency entry in experiment [12], in experiment [13], in experiment [4], in experiment [14], in experiment [5] and in experiment [6] was “inactive” in each case. The Potency entry in experiment [7], in experiment [8], in experiment [15], in experiment [11] and in experiment [16] was “inactive” each time.

With `c1ccc2c(c1)CC(N1CCN(c3cccc4c3OCCO4)CC1)C2`, the result in experiment [1] and in [2] was inactive. Also, the Potency result in experiment [12], in [6], in experiment [11] and in [16] was “inactive” in each case. In addition, the Potency in experiment [5] is 12.6 µM (active); in experiment [8] it was 5.01 µM (active).

On to `COC(=O)C(C)(N)Cc1ccc(O)cc1` (stereo not drawn), for which the call in experiment [2] and in experiment [9] was inactive. The Potency entry in experiment [3], in experiment [13], in experiment [7], in experiment [10], in experiment [11] and in experiment [16] was “inactive” in each case. Further, the Potency in experiment [14] is 14.1 µM (active); in experiment [8], 12.6 µM (active).

For the molecule `Cc1cccc(C)c1OCC(N)C(C)C` (stereo not drawn), the result in experiment [2] and in experiment [9] was inactive. The Potency result in experiment [12], in experiment [5], in experiment [6], in experiment [15], in experiment [10] and in experiment [11] was “inactive” throughout. In addition, the Potency in experiment [4] was 11.2 µM (active); in experiment [7] it was 4.47 µM (active); in experiment [8], 0.708 µM (active).

As to `N=C(N)c1ccc(N)cc1`, the molecule was called inactive in experiment [1], in [2] and in [9]. The Potency entry in experiment [3], in experiment [13], in experiment [4], in [5], in experiment [6] and in experiment [7] was “inactive” in each case. Also, the Potency entry in [15], in [10], in [11] and in experiment [16] was “inactive” each time. For the same molecule, the Potency in experiment [8] was 14.1 µM (active).

On to `O=S(=O)(c1cccc2c(Cl)cccc12)N1CCCNCC1`, for which the molecule was classed as inactive in experiment [1] and in [2]. The Potency result in [3], in experiment [10] and in experiment [11] was “inactive” each time. Also, the Potency in [4] is 5.01 µM (active); in experiment [14], 3.16 µM (active); in experiment [5] it was 14.1 µM (active); in experiment [7], 4.47 µM (active); in experiment [8] it was 1.58 µM (active).

On to `Cc1nc2c(OCc3ccccc3)cccn2c1CC#N`, for which the molecule was classed as inactive in experiment [1] and in [2]. For the same molecule, the Potency result in [3], in [13], in [4], in [14], in [5] and in [7] was “inactive” throughout. Further, the Potency entry in experiment [15], in experiment [10] and in experiment [11] was “inactive” throughout.

Consider `N[C@@H](Cc1ccc(O)c(I)c1)C(=O)O`, for which the outcome in experiment [1], in experiment [2] and in experiment [9] was inactive. Besides, the Potency entry in experiment [12], in experiment [4], in experiment [14], in [5], in experiment [6] and in experiment [7] was “inactive” throughout. Further, the Potency result in [8], in experiment [15], in [10] and in experiment [11] was “inactive” in each case.
